Measurements: PubChem BioAssay (Tox21)
Several values for one entry are separate records, joined by “and”; a condition that tells them apart may be missing. Equal entries are not always repeated. Records with an inconclusive call do not appear. Activity calls are given as the source filed them. Unless noted, the call rests on the fitted dose curve; in most records, active means well fitted curve in the direction sought with a large enough effect in the repeat runs; inconclusive means weak or mixed curves; inactive means no such curve, though single readings can be large; an effect the other way counts as inactive or inconclusive.

Assays:
[1] = qHTS assay for small molecules that induce genotoxicity in human embryonic kidney cells expressing luciferase-tagged ATAD5 (AID 651632); further: nearly all actives have a fitted effect of over 15% in size; further: potency means the concentration at half of the fitted maximal effect
Summary of the method: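 Cells were seeded at 2,000 per well, dosed with compound, and incubated 16 hr at 37C in 5% CO2. Luciferase activity was then quantified after a 30 min room-temperature incubation with Amplite.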

[2] = qHTS assay for small molecule agonists of the p53 signaling pathway - cell viability (AID 651633; calls by dose curve; further: nearly all actives have a fitted effect of over 30% in size; further: potency means the concentration at half of the fitted maximal effect)
Summary of the method: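 p53RE-bla cells were treated with compound for 16 hours at 37 C. Cytotoxicity was then measured as CellTiter-Glo luminescence after 30 min at room temperature.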

[3] = qHTS assay for small molecules that induce genotoxicity in human embryonic kidney cells expressing luciferase-tagged ATAD5 - cell viability (AID 651634; calls by dose curve; further: nearly all actives have a fitted effect of over 25% in size; further: potency means the concentration at half of the fitted maximal effect)
Summary of the method: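 Cells (HEK293T, luciferase-tagged ATAD5) are seeded at 2,000 per well, dosed with compound or DMSO vehicle, and incubated 15.5 hr at 37C and 5% CO2. CellTiter-Fluor is added for 30 min before fluorescence is measured.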

[4] = qHTS assay for small molecule disruptors of the mitochondrial membrane potential - cell viability (AID 720634; calls by dose curve; further: nearly all actives have a fitted effect of over 20% in size; further: potency means the concentration at half of the fitted maximal effect)
Summary of the method: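 Cytotoxicity was measured by ATP quantitation in HepG2 wells that had first been treated with compound for 1 hr and stained with m-MPI dye; CellTiter-Glo incubation was 30 min at room temperature.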

[5] = qHTS assay for small molecule disruptors of the mitochondrial membrane potential (AID 720635); further: potency means the concentration at half of the fitted maximal effect
Summary of the method: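 HepG2 cells exposed to compound 1 hr at 37C, then Mito-MPS dye 30 min. Ratio read of aggregate (540/590 nm) versus monomer (490/535 nm) fluorescence.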

[6] = qHTS assay to test for compound auto fluorescence at 590 nm (red) in HepG2 cells (AID 720674)
Summary of the method: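 Seeding: 2,000 HepG2 cells/well, MEM/10% FBS, overnight 37 C. Dosing: compound vs DMSO. Incubation: 1 hr, 37 C, 5% CO2. Read: fluorescence 540 ex/590 em, Rose Bengal sodium as red reference.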

[7] = qHTS assay to test for compound auto fluorescence at 535 nm (green) in HepG2 cells (AID 720675)
[8] = qHTS assay to test for compound auto fluorescence at 460 nm (blue) in HEK293 cells (AID 720678)
Summary of the method: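 Cells were seeded and left to adhere for 4-5 hr at 37C. Compounds were then pin-transferred. After an overnight incubation at 37C under 5% CO2, intrinsic fluorescence at 405/460 nm was measured and referenced to triamterene.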

[9] = qHTS assay to test for compound auto fluorescence at 590 nm (red) in HEK293 cells (AID 720679)
Summary of the method: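 Each well held 2,000 HEK293 cells in medium containing 10% dialyzed FBS. Following 4-5 hr attachment at 37C, 23 nL test compound or DMSO was added; plates sat overnight, and red fluorescence (540/590nm) was recorded.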

Measured: Potency

O=C(O)CCC/C=C\C[C@@H]1[C@@H](/C=C/[C@@H](O)COc2cccc(C(F)(F)F)c2)[C@H](O)C[C@@H]1O
inactive: [1] | [2] | [3] | [4] | [5] | [6] | [7] | [8] | [9]

c1ccc2cc(C3=NCCN3)ccc2c1
inactive: [1] | [2] | [3] | [4] | [5] | [6] | [7] | [8] | [9]

CCC(C)[C@H]1O[C@]2(C=C[C@@H]1C)C[C@@H]1C[C@@H](C/C=C(\C)[C@@H](O[C@H]3C[C@H](OC)[C@@H](O[C@H]4C[C@H](OC)[C@H](NC(C)=O)[C@H](C)O4)[C@H](C)O3)[C@@H](C)/C=C/C=C3\CO[C@@H]4[C@H](O)C(C)=C[C@@H](C(=O)O1)[C@]34O)O2 (stereo partly specified)
inactive: [1] | [4] | [6] | [7] | [8] | [9]
active: [2] 2.98 µM and 11.9 µM | [3] 6.68 µM and 10.6 µM | [5] 3.76 µM and 11.9 µM

COc1cc([C@@H]2c3cc4c(cc3C(O[C@@H]3O[C@@H]5CO[C@@H](C)O[C@H]5[C@H](O)[C@H]3O)C3COC(=O)[C@@H]32)OCO4)cc(OC)c1OP(=O)(O)O (stereo partly specified)
active: [1] 2.66 µM and 6.68 µM
inactive: [2] | [3] | [4] | [5] | [6] | [7] | [8] | [9]

CC(=O)O[C@H]1CC[C@@]2(C)C(=CC[C@H]3[C@@H]4CC[C@H](C(C)=O)[C@@]4(C)CC[C@@H]32)C1
inactive: [1] | [2] | [3] | [4] | [5] | [6] | [7] | [8] | [9]

CC(=O)Nc1c(I)c(C(=O)O)c(I)c(N(C)C(C)=O)c1I
inactive: [1] | [2] | [3] | [4] | [5] | [6] | [7] | [8] | [9]

CS(=O)(=O)OCC(O)C(O)COS(C)(=O)=O (stereo unspecified)
inactive: [1] | [2] | [3] | [4] | [5] | [6] | [7] | [8] | [9]

Cc1ccc(C2(O)CCN(CCCC(=O)c3ccc(F)cc3)CC2)cc1
inactive: [1] | [2] | [3] | [4] | [5] | [6] | [7] | [8] | [9]

CCCCCCCCCCCCCCCCCC(=O)OC[C@@H](O)[C@H]1OC[C@H](O)[C@H]1O
inactive: [1] | [2] | [3] | [4] | [5] | [6] | [7] | [8] | [9]

O=[n+]1ccn([O-])c2ccccc21
inactive: [1] | [2] | [3] | [4] | [5] | [6] | [7] | [8] | [9]

CCNC(=O)[C@@H]1CCCN1C(=O)[C@H](CCCN=C(N)N)NC(=O)[C@H](CC(C)C)NC(=O)[C@@H](Cc1c[nH]c2ccccc12)NC(=O)[C@H](Cc1ccc(O)cc1)NC(=O)[C@H](CO)NC(=O)[C@H](Cc1c[nH]c2ccccc12)NC(=O)[C@H](Cc1cnc[nH]1)NC(=O)[C@@H]1CCC(=O)N1
active: [2] 8.41 µM | [3] 8.41 µM | [4] 29.8 µM | [5] 27.8 µM
inactive: [1] | [6] | [7] | [8] | [9]

CC1=C(/C=C/C(C)=C/C=C/C(C)=C/C(=O)Oc2c(C)c(C)c3c(c2C)CC[C@@](C)(CCC[C@H](C)CCC[C@H](C)CCCC(C)C)O3)C(C)(C)CCC1
inactive: [1] | [2] | [3] | [4] | [5] | [6] | [7] | [8] | [9]

CCN(CC)c1ccc(C(=C2C=CC(=[N+](CC)CC)C=C2)c2ccccc2)cc1
inactive: [4] | [6] | [7] | [8] | [9]
active: [1] 2.37 µM | [2] 1.68 µM | [3] 7.5 µM | [5] 0.266 µM

C=CCCCCCCCCC(=O)OC
inactive: [1] | [2] | [3] | [4] | [5] | [6] | [7] | [8] | [9]

O=[N+]([O-])O[C@@H]1CO[C@H]2[C@@H]1OC[C@@H]2O
inactive: [1] | [2] | [3] | [4] | [5] | [6] | [7] | [8] | [9]

C=C[C@]1(C)C[C@@H](OC(=O)CSCCN(CC)CC)[C@]2(C)[C@H](C)CC[C@]3(CCC(=O)[C@H]32)[C@@H](C)[C@@H]1O
inactive: [1] | [2] | [3] | [4] | [5] | [6] | [7] | [8] | [9]

O=C(Cn1c(=O)sc2ccc(Cl)cc21)N1CCN(CCO)CC1
inactive: [1] | [2] | [3] | [4] | [5] | [6] | [7] | [8] | [9]

CC[C@H](C)[C@H]1O[C@]2(CC[C@@H]1C)C[C@@H]1C[C@@H](C/C=C(\C)[C@@H](O[C@H]3C[C@H](OC)[C@@H](O[C@H]4C[C@H](OC)[C@@H](O)[C@H](C)O4)[C@H](C)O3)[C@@H](C)/C=C/C=C3\CO[C@@H]4[C@H](O)C(C)=C[C@@H](C(=O)O1)[C@]34O)O2
inactive: [1] | [4] | [6] | [7] | [8] | [9]
active: [2] 4.22 µM | [3] 2.98 µM | [5] 7.5 µM

Cc1c(Cl)cccc1Nc1ncccc1C(=O)O
inactive: [1] | [2] | [3] | [4] | [6] | [7] | [8] | [9]
active: [5] 13.3 µM
